Values joined by “and” are separate entries in the source; they are usually repeats but may differ in a detail not shown here. Equal values may be shown once.

The test system of this assay is HL-1. The assay can be described thus: cardiomyocyte survival under oxidative or metabolic stress – cell-based, panel, H9c2 and HL-1, ATP luminescence, set 2, SAR follow-up (AID 651871).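 Note: cells exposed to stressor for 2 h before ATP readout; reference of the scale not given here.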 Particulars: H9c2/HL-1 cardiomyocytes, 2-deoxyglucose stress, with 2-deoxyglucose, run 12, at 79 µM (top of the series).
For `CCOC(=O)c1cccc(NC(=O)CNC(=O)c2cc(-c3cc(OC)c(OC)c(OC)c3)nc3ccccc23)c1`, the activity (protection/inhibition) turned out to be 63.3%.

On to `COc1ccc2c(c1OC)C(=O)N1c3ccccc3C(=O)N(Cc3cccc(Cl)c3Cl)C21` (stereo not drawn), for which the activity (protection/inhibition) was 65.5% and -16.5%.

Consider `COc1ccc2nc(-c3cc(OC)c(OC)c(OC)c3)cc(C(=O)NCC(=O)Nc3ccc(C(C)=O)cc3)c2c1`, for which the activity (protection/inhibition) was 62.5%.
